This is an account of results in PubChem BioAssay (NCI).

SMILES strings stand for the structures. About 83,000 compounds went through this panel and 20% of them were active in at least one assay; those are over-represented in the sample as a whole.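 How to read the values: 0–100, growth inhibition (40 = 60% inhibited); 0, no net growth; -100 to 0, cell death (-40 = 40% of starting cells died; -100 = all dead).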 Values without a mark were called inactive. The source made the active and inactive calls. The calls were made as follows: active = growth percent below 10; inactive = the rest.

Assay in all cases: NCI-60 one-dose screen, 48 h (100 = growth as untreated, 0 = no growth, -100 = all killed)
For assay [1], the system named is NCI-H23 lung. The conditions noted are these: 10 µM unless noted.
Assay [2] deals with NCI-H226 lung. The conditions noted are these: 10 µM unless noted.
The subject of assay [3] is NCI-H322M lung. The conditions noted are these: 10 µM unless noted.
Assay [4] deals with HOP-62 NSCLC. The conditions noted are these: 10 µM unless noted.
In assay [5] the test system is NCI-H460 lung. The conditions noted are these: 10 µM unless noted.
Assay [6] deals with HOP-92 NSCLC. The conditions noted are these: 10 µM unless noted.
In assay [7] the test system is NCI-H522 lung. The settings on record: 10 µM unless noted.
For assay [8], the system named is 786-0 renal. The conditions noted are these: 10 µM unless noted.
The test system of assay [9] is COLO 205 colon. The conditions noted are these: 10 µM unless noted.
In assay [10] the test system is DU-145 prostate. The settings on record: 10 µM unless noted.
Assay [11] concerns K-562 leukemia. The conditions noted are these: 10 µM unless noted.
Assay [12] concerns MALME-3M melanoma. The settings on record: 10 µM unless noted.
For assay [13], the system named is MDA-MB-231 breast. The settings on record: 10 µM unless noted.
Assay [14] concerns RXF 393 renal. The settings on record: 10 µM unless noted.
Assay [15] relates to SF-268 CNS. The settings on record: 10 µM unless noted.
In assay [16] the test system is SF-295 CNS. The conditions noted are these: 10 µM unless noted.
In assay [17] the test system is SF-539 CNS. The settings on record: 10 µM unless noted.
The subject of assay [18] is M14 melanoma. The settings on record: 10 µM unless noted.
Assay [19] deals with UACC-257 melanoma. The conditions noted are these: 10 µM.
Assay [20] has as its system A549/ATCC NSCLC. The conditions noted are these: 10 µM unless noted.

For the compound `CCC(c1cccc(Br)c1)C(C(=O)O)c1ccc(OC)cc1` (stereo unspecified), the growth in [1] is 102%; in assay [2], 108%; in assay [3], 111%; in assay [4], 96.1%; in [5], 107%; in [6], 93.6%. The growth was 91.5% in assay [7]; 104% in assay [8]; 120% in assay [9]; 116% in [10]; 77.6% in assay [11]; 101% in assay [12]. Besides, the growth was 111% in assay [13]; 118% in assay [14]; 105% in [15]; 108% in [16]; 104% in assay [17]; 86.5% in assay [18].

`CC(C)C[C@H](NC(=O)Cn1ccc(NCc2ccccc2)cc1=O)B(O)O`: the growth is 31.7% in [1]; -75% (active) in [2]; 91.3% in assay [3]; 44.9% in [4]; 60.5% in assay [5]; 2.85% (active) in [6]. Besides, the growth in assay [7] was -20.7% (active); in assay [8] it was 20.6%; in assay [9] it was 32%; in [10], 36.6%; in assay [11] it was 15.6%; in assay [12], -21.2% (active). Further, the growth is 28% in assay [13]; -51.7% (active) in assay [14]; 3.08% (active) in [15]; 28.4% in assay [16]; -29.4% (active) in assay [17]; -3% (active) in [19]. Moreover, the growth in [18] was -17% (active).

Regarding `COc1cc(NC(=O)CSc2nc3ccc(C)cc3c(=O)n2-c2ccccc2)cc(OC)c1OC`, the growth in assay [1] is 84.1%; in assay [2], 82.6%; in assay [3], 101%; in assay [4], 91.2%; in assay [5] it was 101%; in assay [6], 49.5%. In addition, the growth was 68.7% in assay [7]; 89.4% in [8]; 111% in assay [9]; 110% in assay [10]; 87.1% in assay [11]; 90.5% in assay [12]. The growth in [13] is 77.3%; in [14], 86.2%; in assay [15], 86.2%; in [16], 92.2%; in assay [17], 93.6%; in assay [19], 83%. Also, in [18], the growth is 79.9%.

For the compound `CCCCCCCC/C=C\CCCCCCCCOc1ccccc1CCOP(=O)(O)OCC[N+](C)(C)C`, the growth in assay [1] was 90.2%; in [2], 95.6%; in assay [3], 106%; in assay [4] it was 42.1%; in assay [5], 9.07% (active); in [6], 30.3%. Moreover, the growth in assay [7] is 39.4%; in [8], 82.4%; in assay [9], 58.4%; in [10], 86.6%; in assay [11], 72.7%; in assay [12] it was 93%. Besides, the growth was 73.9% in assay [13]; 44.9% in assay [15]; 69.2% in [16]; 84.8% in assay [17]; 84.4% in assay [18].

Regarding `CCCCCc1c(C)[nH]c(/C=c2\[nH]/c(=C3/C=c4ccccc4=N3)cc2OC)c1C`, the growth in [1] is -42.1% (active); in assay [2], -16.4% (active); in [3], -8.17% (active); in [4] it was -56.7% (active); in assay [5], 2.12% (active); in assay [6], -56.8% (active). Also, the growth was -45.8% (active) in [7]; -68.3% (active) in assay [8]; -76.5% (active) in assay [9]; 5.25% (active) in [10]; -9.81% (active) in assay [11]; -65% (active) in assay [12]. For the same compound, the growth in assay [13] is -80.5% (active); in [14] it was -46.7% (active); in [15] it was -38.3% (active); in assay [16], -60.2% (active); in [17], -67.1% (active); in [19], -42.4% (active). In addition, the growth in assay [18] is -81.6% (active).

Take `Cc1ccc(S(=O)(=O)OC2COCOC2C(OS(=O)(=O)c2ccc(C)cc2)C2OCOCC2OS(=O)(=O)c2ccc(C)cc2)cc1` (stereo unspecified): the growth is 109% in assay [1]; 95.2% in assay [2]; 96.3% in assay [3]; 99.4% in assay [4]; 110% in [5]; 104% in assay [6]. Besides, the growth in assay [7] is 98.3%; in assay [20], 93.6%; in assay [9] it was 108%; in [10] it was 111%; in [11], 100%; in assay [12], 98.1%. The growth in [14] was 114%; in assay [15], 106%; in assay [16], 104%; in assay [17], 98.9%; in [19], 97.2%; in assay [18] it was 112%.

On to `Cc1cc(NC(=O)COC(=O)c2sc3cc(F)ccc3c2Cl)no1`, for which the growth in assay [1] is 108%; in assay [2] it was 101%; in assay [3], 112%; in assay [4], 96.2%; in assay [5], 116%; in [6], 91.8%. Also, the growth was 99.3% in [7]; 101% in assay [8]; 104% in assay [9]; 116% in assay [10]; 111% in [11]; 100% in [12]. For the same compound, the growth is 98.6% in assay [13]; 32.6% in [14]; 120% in assay [15]; 112% in assay [16]; 105% in assay [17]; 102% in assay [18].

Turning to `Cc1sc2nc(CSc3nnc(-c4ccco4)o3)[nH]c(=O)c2c1C`, the growth in assay [1] was 121%; in assay [2] it was 102%; in assay [3] it was 131%; in [4], 115%; in assay [5], 108%; in assay [6] it was 106%. Moreover, the growth is 104% in [7]; 111% in [8]; 109% in [9]; 114% in [10]; 75.6% in assay [11]; 128% in [12]. In addition, the growth in [13] is 106%; in [14], 98.3%; in assay [15], 106%; in assay [16] it was 107%; in assay [17] it was 122%; in assay [18], 122%.
